# Measurements published in PubChem BioAssay (NCATS).
# How the values were obtained:
# Experiment in all cases: Confirmatory Screen for Target Class Profiling of Small Molecule Inhibitors of Methyltransferases (AID 1745852); for activity change, negative = inhibition: % is set by controls: 0 for no effect and ±100 for the full control effect
# [1] = biological target: Catechol O-methyltransferase (Homo sapiens) (UniProt P21964); settings: MTase-Glo luminescence, SAH detection, recombinant enzyme; measured here: COMT max response; stronger effect = lower value
# Catechol O-methyltransferase (Homo sapiens), sequence (P21964 whole entry, looked up): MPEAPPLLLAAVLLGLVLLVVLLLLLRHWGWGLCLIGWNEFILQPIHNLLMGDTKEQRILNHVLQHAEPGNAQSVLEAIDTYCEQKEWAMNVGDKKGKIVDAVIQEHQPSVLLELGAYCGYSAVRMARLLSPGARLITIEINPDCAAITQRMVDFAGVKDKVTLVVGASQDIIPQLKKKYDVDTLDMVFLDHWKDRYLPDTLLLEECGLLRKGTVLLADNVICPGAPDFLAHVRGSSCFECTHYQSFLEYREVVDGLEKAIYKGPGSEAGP
# [2] = biological target: Guanidinoacetate N-methyltransferase (Homo sapiens) (UniProt Q14353); settings: MTase-Glo luminescence, SAH detection, recombinant enzyme; activity change, negative = inhibition: at 85.7 µM (top of the series) unless noted
# [3] = biological target: Nicotinamide N-methyltransferase (Homo sapiens) (UniProt P40261); settings: MTase-Glo luminescence, SAH detection, recombinant enzyme; measured here: NNMT max response; stronger effect = lower value
# Nicotinamide N-methyltransferase (Homo sapiens), sequence (P40261 whole entry, looked up): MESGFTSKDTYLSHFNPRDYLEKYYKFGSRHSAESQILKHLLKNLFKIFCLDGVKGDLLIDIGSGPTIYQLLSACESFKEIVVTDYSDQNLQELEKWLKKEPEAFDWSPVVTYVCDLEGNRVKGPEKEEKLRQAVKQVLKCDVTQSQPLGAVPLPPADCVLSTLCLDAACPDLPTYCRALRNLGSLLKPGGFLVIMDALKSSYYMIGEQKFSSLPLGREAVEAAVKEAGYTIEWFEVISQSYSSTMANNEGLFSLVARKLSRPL
# [4] = biological target: Phenylethanolamine N-methyltransferase (Homo sapiens) (UniProt P11086); settings: MTase-Glo luminescence, SAH detection, recombinant enzyme; measured here: PNMT max response; stronger effect = lower value
# Phenylethanolamine N-methyltransferase (Homo sapiens), sequence (P11086 whole entry, looked up): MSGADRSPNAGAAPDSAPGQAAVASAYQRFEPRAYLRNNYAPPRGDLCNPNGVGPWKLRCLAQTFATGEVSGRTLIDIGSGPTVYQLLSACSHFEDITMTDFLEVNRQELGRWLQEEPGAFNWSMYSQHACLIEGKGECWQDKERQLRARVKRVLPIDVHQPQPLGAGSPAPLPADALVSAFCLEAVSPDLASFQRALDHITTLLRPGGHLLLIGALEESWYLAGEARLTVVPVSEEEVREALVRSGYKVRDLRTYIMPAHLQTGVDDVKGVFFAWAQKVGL
compound,measurement,setting,value
CC(=O)c1cccc(NC(=O)NC[C@H]2C[C@@H]3CCN2C[C@@H]3c2cc(-c3ccc(F)cc3)nc(C)n2)c1,activity,[1],2.65%
same,"activity change, negative = inhibition",[2],5.17% [at 57.3 µM]
same,activity,[3],-9.36%
same,activity,[4],3.37%
